Each structure is given as a SMILES string. Out of some 5,400 compounds screened, about 190 (3.5%) showed an effect of 50% or more. This is one part of a sample in which strong results are shown more often than they occur.

For this assay, the system named is Vero-E6. The experiment in a line: primary screen, phospholipidosis by LipidTOX staining; higher = more effect of the substance. Conditions: 10 µM. The gist of the method: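 Drug-induced phospholipidosis detected with HCS LipidTOX Red reagent in Vero-E6 cells. Compounds tested at 10 μM, with amiodarone (10 μM) as positive control and DMSO (0.1 v/v %) as vehicle.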
`Nc1nnc2[nH]c3ccccc3nc1-2`: the result_ITMP was -7.77%.
With `C1=C/COCc2cc(ccc2OCCN2CCCC2)Nc2nccc(n2)-c2cccc(c2)COC/1` the figure was 78.8%; with `CC/C(=C(\c1ccccc1)c1ccc(OCCN(C)C)cc1)c1ccccc1`, 49.4%; with `C[N+]1([O-])[C@@H]2C[C@@H](OC(=O)[C@H](CO)c3ccccc3)C[C@H]1[C@@H]1O[C@@H]12` (some centres unmarked), -4.04%.
To `Cc1ccc(OC[C@@H](O)[C@H](C)NC(C)C)c2c1CCC2` (racemic) belongs 10.4%; to `Cc1c(S(=O)(=O)[O-])oc2c1C(=O)C(=O)c1c-2ccc2c1CCCC2(C)C`, -1.56%; to `Cc1cnc(Nc2ccc(N3CCN(C)CC3)cc2)nc1Nc1cccc(S(=O)(=O)NC(C)(C)C)c1`, 21.8%.
`CCn1c2ccccc2c2cc(Nc3ccnc(NCCCN4CCOCC4)n3)ccc21`: the result_ITMP came to 57.6%.
With `CC(=O)O[C@H]1CC[C@@]2(C)C(=CC[C@@H]3[C@@H]2CC[C@]2(C)C(c4cccnc4)=CC[C@@H]32)C1` the figure was 2.09%; with `O=C(O)CCc1nc2ccccc2[nH]1`, -0.69%.
To `O=C(NCC(=O)N1CC[C@H](N[C@H]2CC[C@@](O)(c3ccc(-c4ncccn4)cn3)CC2)C1)c1cccc(C(F)(F)F)c1` belongs -0.29%; to `C[C@@H]1CN(Cc2ccc(F)cc2)[C@@H](C)CN1C(=O)c1cc2c(C(=O)C(=O)N(C)C)cn(C)c2cc1Cl`, -5.07%.
To `CCN1CCC(n2cc(CNc3cc(Cl)c4ncc(C#N)c(Nc5ccc(F)c(Cl)c5)c4c3)nn2)CC1` belongs 9.34%.
Turning to `CC(=O)c1ccc2c(c1)N(CCCN1CCN(CCO)CC1)c1ccccc1S2`, the result_ITMP is 74.4%.
Consider `CN1C2C[C@H](OC(=O)[C@H](CO)c3ccccc3)C[C@H]1[C@H]1OC21` (some centres unmarked), for which the result_ITMP was -1.02%.
With `O=C(O[C@H]1CN2CCC1CC2)N(Cc1cc(F)c(F)c(F)c1)c1cccc(F)c1` the figure was 71.4%; with `O[C@H]1[C@H]2[C@H](O)CCCN2C[C@H]1O`, 0.57%.
To `C[C@@H]1CN(CCCn2c3ccccc3c3ccccc32)C[C@H](C)N1` belongs 99.9%; to `O=S(=O)([O-])CCSSCCS(=O)(=O)[O-]`, -11.7%.
Consider `Cc1ccc(C(=O)N(CCCN)[C@@H](c2nc3cc(Cl)ccc3c(=O)n2Cc2ccccc2)C(C)C)cc1`, for which the result_ITMP was determined as 75.7%.
With `C=C[C@H]1C[N@]2CC[C@H]1C[C@@H]2[C@@H](O)c1ccnc2ccc(OC)cc12` the figure was 11.5%.
With `Clc1ccc2c(N3CCN(CCCN4CCN(c5ccnc6cc(Cl)ccc56)CC4)CC3)ccnc2c1` the figure was 6.97%; with `COc1cc(C)c2c(Oc3cccc(C(F)(F)F)c3)c(OC)cc(NC(C)CCCN)c2n1` (centres unmarked), 51.6%.
As to `COc1cc(NC(=O)c2ccc(-c3ccc(Cl)cc3)o2)cc(OC)c1`, the result_ITMP is on record as 2.29%.
For the compound `CCCCCCCCCCCCCCCC(=O)OC[C@@H](NC(=O)C(Cl)Cl)[C@H](O)c1ccc([N+](=O)[O-])cc1`, the result_ITMP stood at -1.35%.
Regarding `O=C(O)c1ccc(CN2CCC(CN[C@@H]3C[C@H]3c3ccccc3)CC2)cc1`, the result_ITMP is recorded as -1.25%.
With `COC(=O)C(c1ccccc1)C1CCCCN1` (centres unmarked) the figure was 10.3%; with `CC(C)(C)[C@]1(O)C[C@@H]2OC(=O)C[C@@]23C(=O)O[C@@H]2OC(=O)[C@H](O)C213` (some centres unmarked), -3.55%; with `CS(=O)(=O)CCNCc1ccc(-c2ccc3ncnc(Nc4ccc(OCc5cccc(F)c5)c(Cl)c4)c3c2)o1`, 91.4%.
As to `CCCCOc1cc(C(=O)OCCN(CC)CC)ccc1N`, the result_ITMP is recorded as 18.9%.
To `CCn1c2ccccc2c2cc(CNCc3ccccc3OC)ccc21` belongs 56.5%.
With `OCCN1CCN(CC/C=C2/c3ccccc3Sc3ccc(Cl)cc32)CC1` the figure was 17.9%; with `CC(=O)O[C@H]1CC[C@@]2(C)C(=CC(=O)[C@@H]3[C@@H]2CC[C@]2(C)C(=O)CC[C@@H]32)C1`, -7.66%.
On to `Cc1ncc(COP(=O)([O-])O)c(CN(CCN(CC(=O)[O-])Cc2c(COP(=O)(O)O)cnc(C)c2[O-])CC(=O)[O-])c1[O-].[Mn+2]`, for which the result_ITMP stood at -10.5%.
Turning to `CN[C@H](CC(C)C)C(=O)NC1C(=O)N[C@@H](CC(N)=O)C(=O)N[C@H]2C(=O)NC3C(=O)N[C@H](C(=O)N[C@@H](C(=O)O)c4cc(O)cc(O)c4-c4cc3ccc4O)[C@H](O)c3ccc(c(Cl)c3)Oc3cc2cc(c3O[C@@H]2OC(CO)[C@@H](O)[C@H](O)[C@H]2O[C@H]2C[C@](C)(N)[C@H](O)[C@H](C)O2)Oc2ccc(cc2Cl)[C@H]1O` (some centres unmarked), the result_ITMP stood at -7.09%.
Take `CC(C)(O)CC(=O)[O-]`: the result_ITMP is reported as -6.24%.
To `CC[C@@]1(C2O[C@@H](C3O[C@@](O)(CO)[C@H](C)C[C@@H]3C)C[C@@H]2C)CC[C@H]([C@]2(C)CCC3(C[C@H](O)[C@@H](C)[C@@H]([C@H](C)[C@@H](OC)[C@H](C)C(=O)[O-])O3)O2)O1` (some centres unmarked) belongs -2.43%; to `NCCC(O)(P(=O)([O-])O)P(=O)([O-])O`, -8.19%; to `O=C([O-])c1nc(=O)[nH]c(=O)[nH]1`, -2.23%.
With `Nc1nc2c(c(N3CCNCC3)n1)CCC1=C2[C@@H]2CCCC[C@@H]2O1` the figure was 70.7%; with `Fc1cc(-c2cccc3ncc(-c4cnn(C5CCNCC5)c4)nc23)cc(F)c1CN1CCOCC1`, 73.3%; with `CC(=O)O[C@H]1CC[C@@]2(C)C(=CCC3C2CC[C@]2(C)C(=O)CCC32)C1` (some centres unmarked), 0.97%.
For `C[C@]12CCC(=O)C=C1CC[C@@H]1[C@@H]2C(=O)C[C@]2(C)C(=O)CC[C@@H]12`, the result_ITMP is recorded as -0.84%.
With `Nc1c(CC(=O)[O-])cccc1C(=O)c1ccccc1` the figure was -2.23%; with `O=C1[C@@H]2[C@H]3CC[C@H](C3)[C@@H]2C(=O)N1C[C@@H]1CCCC[C@H]1CN1CCN(c2nsc3ccccc23)CC1`, 3.52%; with `CC(=O)c1ccc2c(c1)C(=O)C1(CC1)O2`, 0.63%.
`CC(C)(C)/[N+]([O-])=C/c1ccc(S(=O)(=O)[O-])cc1S(=O)(=O)[O-]`: the result_ITMP was -0.44%.

The record behind these values is article PMC13083723 (Patterns, 2026).
